Experimental findings from the supplement of paper PMC10037445 are described below.

Test [1] relates to RAW-Dual. Briefly: NF-kB SEAP reporter activity, fold change vs agonist alone; cytotoxicity flag (confluency mask): cytotoxic (confluency <70% of control); higher = enhanced NF-kB activity. The method, boiled down: (§1)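 RAW-Dual macrophages (50,000 cells/well in DMEM, 384-well plates) received 50 nL of library stock by pin tool, then a PRR agonist 1 h later, and were kept at 37 °C, 5% CO2. After 20 hours, supernatant was read for IRF by QuantiLuc luminescence and for NF-κB by QuantiBlue absorbance at 620 nm. Reporter activity is fold change over agonist-alone wells. Cytotoxic wells had IncuCyte confluency below 70% of agonist controls in both mask sets.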

Test [2] relates to RAW-Dual. Put plainly: NF-kB SEAP reporter activity, fold change vs agonist alone; higher = enhanced NF-kB activity. The method, boiled down:
as §1

Test [3] concerns RAW-Dual. Put plainly: NF-kB SEAP reporter activity, fold change vs agonist alone; cytotoxicity flag (confluency mask): not cytotoxic; higher = enhanced NF-kB activity. The method in brief:
as §1

Setting [4] is: agonist: ODN 1826 (TLR9) 0.5 ug/mL.
The mark [5] stands for this setting: agonist: Pam2CSK4 (TLR2/6) 0.1 ug/mL.
Where [6] appears, read: agonist: Pam3CSK4 (TLR2/1) 0.1 ug/mL.
Setting [7] is: library stock concentration (final ~1000-fold dilution): 10 mM, cytotoxicity flag (confluency mask): cytotoxic (confluency <70% of control), agonist: Imiquimod (TLR7) […].
[8] abbreviates: library stock concentration (final ~1000-fold dilution): 10 mM, cytotoxicity flag (confluency mask): cytotoxic (confluency <70% of control), agonist: MPLA (TLR4) […].
The mark [9] stands for this setting: library stock concentration (final ~1000-fold dilution): 10 mM, cytotoxicity flag (confluency mask): not cytotoxic, agonist: Imiquimod (TLR7) […].
Where [10] appears, read: library stock concentration (final ~1000-fold dilution): 10 mM, cytotoxicity flag (confluency mask): not cytotoxic, agonist: MPLA (TLR4) […].
Setting [11] is: library stock concentration (final ~1000-fold dilution): 2 mM, cytotoxicity flag (confluency mask): not cytotoxic, agonist: Imiquimod (TLR7) […].
[12] abbreviates: library stock concentration (final ~1000-fold dilution): 2 mM, cytotoxicity flag (confluency mask): not cytotoxic, agonist: MPLA (TLR4) […].

The full ranking holds about 2,900 compounds; the median of “NF-kB SEAP reporter activity, fold change vs agonist alone” is about 0.99, and the highest 2% start at about 2.6. For the sample, the highest values were picked, then their nearest neighbours and some compounds at random.

Take `CNC1CCC(c2ccc(Cl)c(Cl)c2)c2ccccc21.Cl` (configuration not stated) (library stock concentration (final ~1000-fold dilution): 10 mM): the “NF-kB SEAP reporter activity” value turned out to be 0.879 in test [1] (agonist: LPS (TLR4) 0.1 ug/mL), 0.405 in test [1] (setting [4]), 0.42 in test [1] (setting [5]) and 0.484 in test [1] (setting [6]).
As to `CNC1CCC(c2ccc(Cl)c(Cl)c2)c2ccccc21.Cl` (configuration not stated), the results for the “NF-kB SEAP reporter activity” value in test [2] (setting [7]) and in test [2] (setting [8]) were 1.64 and 1.56, respectively.
For `CC(C)(C)c1ccc(Cn2nc(-c3ccc(Cl)cc3)cc2C(=O)NO)cc1` (library stock concentration (final ~1000-fold dilution): 10 mM), the “NF-kB SEAP reporter activity” value in test [3] (agonist: LPS (TLR4) 0.1 ug/mL) was 1.32; in test [3] (setting [4]), 1.24; in test [3] (setting [5]) it was 0.824; in test [3] (setting [6]), 0.964.
For `CC(C)(C)c1ccc(Cn2nc(-c3ccc(Cl)cc3)cc2C(=O)NO)cc1`, the results for the “NF-kB SEAP reporter activity” value in test [2] (setting [9]) and in test [2] (setting [10]) were 1.47 and 1.5, respectively.
In the case of `COC1/C=C/OC2(C)Oc3c(C)c(O)c4c(O)c(c(/C=N/N5CCN(C)CC5)c(O)c4c3C2=O)NC(=O)/C(C)=C/C=C/C(C)C(O)C(C)C(O)C(C)C(OC(C)=O)C1C` (configuration not stated) (library stock concentration (final ~1000-fold dilution): 10 mM), the “NF-kB SEAP reporter activity” value came out at 0.987 in test [3] (agonist: LPS (TLR4) 0.1 ug/mL), 0.979 in test [3] (setting [4]), 0.906 in test [3] (setting [5]) and 0.892 in test [3] (setting [6]).
Take `COC1/C=C/OC2(C)Oc3c(C)c(O)c4c(O)c(c(/C=N/N5CCN(C)CC5)c(O)c4c3C2=O)NC(=O)/C(C)=C/C=C/C(C)C(O)C(C)C(O)C(C)C(OC(C)=O)C1C` (configuration not stated): the results for the “NF-kB SEAP reporter activity” value in test [2] (setting [9]) and in test [2] (setting [10]) were 0.886 and 0.877, respectively.
For `O=C(O)c1ccc(CSc2nc(-c3ccccc3)cc(N3CCN(c4ccccc4Cl)CC3)n2)cc1`, in that order: 0.515 and 0.868.
Take `O=C(O)c1ccc(CSc2nc(-c3ccccc3)cc(N3CCN(c4ccccc4Cl)CC3)n2)cc1` (library stock concentration (final ~1000-fold dilution): 10 mM): the “NF-kB SEAP reporter activity” value in test [3] (agonist: LPS (TLR4) 0.1 ug/mL) is 0.736; in test [3] (setting [4]), 0.584; in test [3] (setting [5]) it was 0.248; in test [3] (setting [6]), 0.392.
With `CC(C)CC(NC(=O)CNC(=O)c1cc(Cl)ccc1Cl)B1OC(=O)CC(CC(=O)O)(C(=O)O)O1` (configuration not stated) (library stock concentration (final ~1000-fold dilution): 10 mM), the “NF-kB SEAP reporter activity” value amounted to 0.585 in test [3] (agonist: LPS (TLR4) 0.1 ug/mL), 0.938 in test [3] (setting [4]), 0.905 in test [3] (setting [5]) and 0.999 in test [3] (setting [6]).
As to `CC(C)CC(NC(=O)CNC(=O)c1cc(Cl)ccc1Cl)B1OC(=O)CC(CC(=O)O)(C(=O)O)O1` (configuration not stated), the entries for the “NF-kB SEAP reporter activity” value in test [2] (setting [9]) and in test [2] (setting [10]) were 0.956 and 0.913, respectively.
For `O=c1nc(N2CCOCC2)oc2c(-c3cccc4c3sc3ccccc34)cccc12`, in that order: 1.1 and 1.85.
On to `O=c1cc(N2CCOCC2)oc2c(-c3cccc4c3sc3ccccc34)cccc12`, for which the “NF-kB SEAP reporter activity” value in test [2] (setting [11]) turned out to be 1.46; in test [2] (setting [12]) it was 2.31.
For `O=c1cc(N2CCOCC2)oc2c(-c3cccc4c3sc3ccccc34)cccc12` (library stock concentration (final ~1000-fold dilution): 2 mM), the “NF-kB SEAP reporter activity” value was 5.39 in test [3] (agonist: LPS (TLR4) 0.1 ug/mL), 1.43 in test [3] (setting [4]), 1.05 in test [3] (setting [5]) and 2.43 in test [3] (setting [6]).
On to `O=c1cc(N2CCOCC2)oc2c(-c3ccccc3)cccc12` (library stock concentration (final ~1000-fold dilution): 10 mM), for which the “NF-kB SEAP reporter activity” value in test [1] (agonist: LPS (TLR4) 0.1 ug/mL) came to 1.81; in test [1] (setting [4]), 1.34; in test [1] (setting [5]), 0.984; in test [1] (setting [6]) it was 1.19.
As to `O=c1nc(N2CCOCC2)oc2c(-c3cccc4c3sc3ccccc34)cccc12` (library stock concentration (final ~1000-fold dilution): 10 mM), the “NF-kB SEAP reporter activity” value in test [3] (agonist: LPS (TLR4) 0.1 ug/mL) turned out to be 3.45; in test [3] (setting [4]), 1.08; in test [3] (setting [5]), 0.718; in test [3] (setting [6]) it was 1.38.
For `O=c1cc(N2CCOCC2)oc2c1ccc1ccccc12` (library stock concentration (final ~1000-fold dilution): 2 mM), in that order: 1.12, 1, 0.982 and 1.07.
With `O=c1cc(N2CCOCC2)oc2c(-c3ccccc3)cccc12`, the “NF-kB SEAP reporter activity” value was determined as 1.07 in test [2] (setting [7]) and 1.63 in test [2] (setting [8]).
For `O=c1cc(N2CCOCC2)oc2c1ccc1ccccc12`, the “NF-kB SEAP reporter activity” value worked out at 1.04 in test [2] (setting [11]) and 0.989 in test [2] (setting [12]).
Turning to `CC(=O)N1CCCC1C(=O)NC(Cc1c[nH]cn1)C(=O)NC(CO)C(=O)NC(CS)C(=O)NC(CC(N)=O)C(N)=O` (configuration not stated), the “NF-kB SEAP reporter activity” value came out at 0.979 in test [2] (library stock concentration (final ~1000-fold dilution): 10 mM water, cytotoxicity flag (confluency mask): not cytotoxic, agonist: Imiquimod (TLR7) […]) and 1.06 in test [2] (library stock concentration (final ~1000-fold dilution): 10 mM water, cytotoxicity flag (confluency mask): not cytotoxic, agonist: MPLA (TLR4) […]).
As to `CC(=O)N1CCCC1C(=O)NC(Cc1c[nH]cn1)C(=O)NC(CO)C(=O)NC(CS)C(=O)NC(CC(N)=O)C(N)=O` (configuration not stated) (library stock concentration (final ~1000-fold dilution): 10 mM water), the “NF-kB SEAP reporter activity” value was 1.15 in test [3] (agonist: LPS (TLR4) 0.1 ug/mL), 1.22 in test [3] (setting [4]), 1.19 in test [3] (setting [5]) and 1.02 in test [3] (setting [6]).
In the case of `CC(C)COc1ccc(CNC(=O)N(Cc2ccc(F)cc2)C2CCN(C)CC2)cc1.CC(C)COc1ccc(CNC(=O)N(Cc2ccc(F)cc2)C2CCN(C)CC2)cc1.O=C(O)C(O)C(O)C(=O)O`, the results for the “NF-kB SEAP reporter activity” value in test [2] (setting [7]) and in test [2] (setting [8]) were 0.496 and 1.23, respectively.
For `CC(C)COc1ccc(CNC(=O)N(Cc2ccc(F)cc2)C2CCN(C)CC2)cc1.CC(C)COc1ccc(CNC(=O)N(Cc2ccc(F)cc2)C2CCN(C)CC2)cc1.O=C(O)C(O)C(O)C(=O)O` (library stock concentration (final ~1000-fold dilution): 10 mM), the “NF-kB SEAP reporter activity” value in test [1] (agonist: LPS (TLR4) 0.1 ug/mL) amounted to 0.205; in test [1] (setting [4]), 0.239; in test [1] (setting [5]), 0.0981; in test [1] (setting [6]), 0.143.
On to `CCNC1=NC2C(OC(CO)C(O)C2O)S1` (configuration not stated), for which the “NF-kB SEAP reporter activity” value in test [2] (setting [9]) was found to be 1; in test [2] (setting [10]) it was 1.17.
For `CCNC1=NC2C(OC(CO)C(O)C2O)S1` (configuration not stated) (library stock concentration (final ~1000-fold dilution): 10 mM), the “NF-kB SEAP reporter activity” value is 1.15 in test [3] (agonist: LPS (TLR4) 0.1 ug/mL), 1.17 in test [3] (setting [4]), 1.04 in test [3] (setting [5]) and 1.5 in test [3] (setting [6]).
